# Measurements from PubChem BioAssay (NCI).
# This is part of a sample that, as a whole, favours compounds with a hit. Of some 83,000 tested, about 20% had one in any assay.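 Compound tested at a single concentration for 48 hours in 96-well plates; a percent growth value below 10 was scored as active.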 A number with no mark means an inactive call. The source made the active and inactive calls.
# Test system: NCI/ADR-RES ovarian
# Test: NCI-60 one-dose screen, 48 h (100 = growth as untreated, 0 = no growth, -100 = all killed)
# Conditions: 10 µM unless noted
# Description: Growth inhibition of the NCI/ADR-RES human […] tumor cell line is measured as a screen for anti-cancer activity. Cells are grown in 96 well plates and exposed to the test compound for 48 hours. Compounds are tested at a single concentration, which is 10^-5 M for most compounds. The reported endpoint is percent growth (GI% or GIPRCNT), where numbers from 0 - 100% represent growth inhibition, and numbers from -100% - 0 represent cell death. For example, a value of 40 represents 60% growth inhibition. A value of 0 means no net growth occurred over the course of the experiment. A value of -40 indicates 40% of cells at the beginning of the experiment died by the end of the experiment. A value of -100 means all cells are dead at the end of the experiment.
# NCI-60 Human Tumor Cell Lines Screen was performed using the standard one-dose NCI protocol, which is described in more detail at https://dtp.cancer.gov/discovery_development/nci-60/default.htm.
# Compounds with GIPRCNT values below 10 were considered active. Activity score was based on GIPRCNT using the following formula: […]
# Score is 0 for GIPRCNT values of 100 or above, 50 for GIPRCNT values of 0, and 100 for GIPRCNT values of -100.
row,SMILES,growth
1,COc1cccc(-n2cc(-c3nc(Nc4cc(C)[nH]n4)c4ccccc4n3)nn2)c1,30.6%
2,COc1c(C2CC(=O)Nc3c2cnn3Cc2ccco2)cc2c(c1OC)OCO2 (stereo not given),4.88% (active)
3,O=C(Cn1cc(CN2C(=O)c3ccccc3S2(=O)=O)nn1)Nc1ccc([N+](=O)[O-])cc1Cl,89.3%
4,CN1CCCCC1CCN1c2ccccc2Sc2ccc(Cl)cc21 (stereo not given),72.9%
5,C=C1CC2(OC1=O)C(=O)Nc1ccccc12 (stereo not given),66.5%
6,COc1nc2c(cc1S(=O)(=O)c1ccccc1)CCc1c-2cnn1Cc1ccccc1,48.2%
7,CC/C=C\C[C@H](F)C/C=C1/C(=O)C=C[C@@H]1C/C=C\CCCC(=O)OC,14.2%
8,C=C1CCC2C3(C)COC(c4ccccc4Br)OC3CCC2(C)C1C/C=C1/C(=O)OCC1OC(C)=O (stereo not given),-3.45% (active)
9,COc1ccc(C(=O)c2sc3nc4c(cc3c2N)CCCC4)cc1OC,19.7%
10,CCCCCCCCCCCCCCCCCCNC(=O)[C@H]1CSC(c2ccc(OC)c(F)c2)N1 (stereo not given in full),-36.8% (active)
11,O=C(Nc1cccc2[nH]c(C(F)(F)F)nc12)c1ccc(Br)cc1F,10.8%
12,CCN(CC)Cc1cc(Nc2c3ccccc3nc3cc(Cl)ccc23)ccc1O,-38.5% (active)
13,CC[C@H](Nc1cc(C)nc(N)n1)c1nc2cccc(NCc3ccc(C(=O)NO)cc3)c2c(=O)n1-c1ccccc1,90.6%
14,O=C(Nc1ccc(CN2CCOCC2)cc1)c1[nH]ncc1Nc1ncnc2sccc12,4.5% (active)
15,CN1CCN(Cc2ccc(NC(=O)c3[nH]ncc3Nc3ncnc4c3CCC4)cc2)CC1,71.7%
16,COc1cccc(NC(=O)c2sc3nc4c(cc3c2N)CN(Cc2ccccc2)CC4)c1,63.2%
17,CCCCCCCCCC(=O)Oc1ccc(/C(=C(/C)c2ccccc2)c2ccc(OCCN3CCCC3)cc2)cc1,28%
18,Clc1nc(Cl)c2c3c(sc2n1)CCCC3,99.7%
19,Cc1ccc(NC(=O)c2sc3nc4c(cc3c2N)C(=O)CCC4)cc1C,10.9%
20,COc1cc(OC)c(/C=C/S(=O)(=O)Cc2cnc(OC)c(N)c2)c(OC)c1,7.65% (active)

row,SMILES,growth
1,C=C1CCC2C3(C)COC(c4ccc(OC)cc4Br)OC3CCC2(C)C1/C=C/C1=CCOC1=O (stereo not given),68.6%
2,O=C1C[C@H](N2C(=O)c3ccccc3S2(=O)=O)C2CO[C@@H]1O2,98.3%
3,CCN(CC)CC(O)CNc1c2ccc([N+](=O)[O-])cc2nc2cc(OC)c(OC)cc12 (stereo not given),51.7%
4,COc1cc(NCCCCN=C(N)NC(N)=NC(C)C)c2ncccc2c1,109%
5,CCOC(=O)/C=C/C(=O)[C@H](CC(C)C)NC(=O)[C@H](Cc1ccccc1)NC(=O)OCc1ccccc1,89.6%
6,O=C1CCc2c(sc3[nH]c(=S)n(Cc4ccccc4)c(=O)c23)C1,4.56% (active)
7,Cc1ccc2c(c1)n([O-])c1cc(Cl)ccc1[n+]2=O,104%
8,C[C@]12C[C@@H](c3ccoc3)OC(=O)[C@@H]1CC[C@]1(C)[C@@H]2CC[C@@H](O)[C@]1(C)O,104%
9,O=C1c2cccnc2C(=O)c2c1c(C(=O)OCCN1CCCCC1)c1ccccn21,-25.5% (active)
10,O=C(CN1CCN(c2cc3c(cc2F)c(=O)c(C(=O)O)cn3C2CC2)CC1)Nc1nc(-c2ccccc2)cs1,92.7%
11,O=C1Nc2ccccc2C12CC(c1ccc(Cl)cc1)=NN2 (stereo not given),108%
12,CCOC(=O)c1nc(Nc2cc(C)[nH]n2)c2ccccc2n1,114%
13,COCCCN=C(N)c1ccc(NC(=O)c2ccc(C(=O)Nc3ccc(C(N)=NCCCOC)cc3)cc2)cc1,112%
14,N#Cc1c2c(nc3n[nH]c(N)c13)CCCC2,105%
15,CCCC(=O)Oc1ccc(/C(=C(/CC)Cc2ccccc2)c2ccc(OCCN3CCCC3)cc2)cc1,69.9%
16,Cn1c2c(Cl)c(Cl)ccc2c2ccn3c(=O)c4ccccc4nc3c21,99.4%
17,O=C(CCCN1CCOCC1)Nc1ccc(Cn2nnc3c2C(=O)c2nnn(Cc4ccc(NC(=O)CCCN5CCOCC5)cc4)c2C3=O)cc1,102%
18,O=C1c2ccccc2-c2nccc3cc(Cl)nc1c23,69%
19,NS(=O)(=O)N(c1cc(C(F)(F)F)cc(C(F)(F)F)c1)C1CCN(Cc2ccc(F)cc2)CC1,51.3%
20,CCOC(=O)/C=C/c1ccc(C(=O)OCC)[nH]1,8.24% (active)
